This is a sample that favours compounds with a hit; in the whole collection about 1.6% have one here.
KCNQ2 pot = potentiators of rat KCNQ2 potassium channel | Potassium voltage-gated channel subfamily KQT member 2 (Rattus norvegicus), O88943 | CHO-K1 KCNQ2, FluxOR thallium flux fluorescence; hits give high values | B-score at 10 µM | 0.54% of 310,000 active | AID 2239, 2010;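 active = fluorescence ratio B-score at least 3 SD of library B-scores, with initial fluorescence B-score within 3 of them, cut at about 5.3 in these data; same plate scores as AID 2156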;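 note: B-score of peak minus minimum over baseline fluorescence ratio after K+ and Tl+ stimulus; positive B-score means potentiation of KCNQ2 with more thallium influx and brighter signal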
KCNQ2 inh = rat KCNQ2 potassium channel inhibitors, primary screen, cell-based, CHO-K1, FluxOR thallium flux, B-score; Potassium voltage-gated channel subfamily KQT member 2 (Rattus norvegicus), O88943; 20 min; hits give low values; B-score at 10 µM; 1.1% of 310,000 active;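 active = fluorescence ratio B-score at most minus 3 library SDs, with starting brightness B-score within 2 library SDs, cut at about -5.5 in these data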
Kir21 confirm = mouse Kir2.1 channel blockers, retest, confirmation, cell-based, FluxOR thallium flux, duplicate | Kir2.1-expressing cells, FluxOR thallium flux fluorescence; hits give low values | 41% of 2,300 active | Tl flux remaining, % of negative control (hits give low values), % at 10 µM | AID 2032, 2009 | shares compounds with KCNQ2 pot;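 active = Primary-screen hit whose thallium flux fell at least 3 control SD below untreated wells in both duplicates, with normal baseline fluorescence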;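 note: 0% = blank wells without stimulus and 100% = stimulated no-compound controls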
Target sequence (P35561 whole entry, looked up): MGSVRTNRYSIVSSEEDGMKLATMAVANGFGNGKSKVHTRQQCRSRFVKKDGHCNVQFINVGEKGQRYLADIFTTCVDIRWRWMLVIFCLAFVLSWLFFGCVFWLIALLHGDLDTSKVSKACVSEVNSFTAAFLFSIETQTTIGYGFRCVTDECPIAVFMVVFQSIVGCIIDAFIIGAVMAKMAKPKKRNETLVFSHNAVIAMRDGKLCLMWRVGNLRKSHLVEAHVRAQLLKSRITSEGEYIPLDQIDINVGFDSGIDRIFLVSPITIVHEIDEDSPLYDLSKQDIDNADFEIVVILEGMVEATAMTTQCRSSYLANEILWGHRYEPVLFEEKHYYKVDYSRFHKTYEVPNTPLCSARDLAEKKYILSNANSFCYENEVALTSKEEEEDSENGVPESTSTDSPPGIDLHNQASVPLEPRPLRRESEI
HEK293 ctr = counter-screen for Kir2.1 inhibitors: effect in parental HEK293 cells. shares compounds with KCNQ2 pot. FluxOR thallium flux fluorescence; 0% = unstimulated blank wells. FluxOR signal as % of negative control (100 = no effect), % at 10 µM. 19% of 2,300 active;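 active = dye signal at least 3 control SD above or below untreated wells in both duplicates, raw fluorescence within 3, either direction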;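 note: percent is based on the flux ratio of peak minus minimum fluorescence over baseline F0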
CHO-K1 Tl ctr = nonspecific thallium flux increase in parental CHO-K1, confirmation, counter-screen for KCNQ2 potentiator project, cell-based, FluxOR thallium flux, duplicate; shares compounds with KCNQ2 pot; parental CHO-K1 cells, FluxOR thallium flux fluorescence; zero = vehicle mean+3SD, 100% = vehicle-minus-blank window; activity increase over 3SD of controls, % at 10 µM; 43% of 1,200 active; AID 2282, 2010;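 active = signal rise of at least 3 SD above the untreated control mean, in both duplicate wells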;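 note: counter screen of KCNQ2 potentiator hits so any rise reflects channel-independent effects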
KCNQ1 sel pot = human KCNQ1 channel potentiation off-target, confirmation, selectivity assay for KCNQ2 potentiator project, cell-based, CHO, FluxOR thallium flux; CHO KCNQ1 stable, FluxOR thallium flux fluorescence; beyond 3SD, as % of vehicle-control signal; 28% of 1,200 active; shares compounds with KCNQ2 pot; activation over 3SD threshold, % at 10 µM;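 active = fluorescence ratio rise of at least 3 SD of vehicle wells above their mean, in both replicate wells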;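 note: 0% = vehicle mean plus 3 SD and 100% = vehicle minus unstimulated blank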
KCNQ2 pot conf = rat KCNQ2 channel potentiators, confirmation, cell-based, CHO, FluxOR thallium flux, duplicate. shares compounds with KCNQ2 pot. CHO-KCNQ2 cells, FluxOR thallium flux fluorescence. potentiation, less the hit threshold, % at 10 µM. 68% of 1,200 active. AID 2287, 2010;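 active = fluorescence ratio rising 3 SD or more over the vehicle control mean in both replicates, plus primary screen hit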;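 note: peak minus minimum thallium fluorescence divided by baseline after K/Tl stimulus; 0% = vehicle mean plus 3 SD and 100% = vehicle minus unstimulated blank difference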
Kir21 spec = mouse Kir2.1 channel activation off-target, confirmation, selectivity assay for KCNQ2 potentiator project, cell-based, HEK293, FluxOR thallium flux; 2% of 1,200 active; AID 2345, 2010; HEK293 Kir2.1, FluxOR thallium flux fluorescence; activity over 3SD threshold, % at 10 µM; shares compounds with KCNQ2 pot;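 active = fluorescence ratio rise of at least 3 SD above the vehicle-control mean, seen in both replicates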;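 note: 0% = vehicle mean plus 3 SD and 100% = vehicle minus no-stimulus blank window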
KCNQ2 W236L MoA = potentiators of retigabine-insensitive KCNQ2 W236L, mechanism study for KCNQ2 potentiator project, cell-based, rat KCNQ2 W236L, CHO, automated patch clamp; AID 2558, 2010; current increase over 3SD of negative controls (%), hits give high values, % at 25 µM; automated patch clamp current; 10% of 940 active; shares compounds with KCNQ2 pot;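 active = current increase at least 3 SD of the untreated controls above them in both duplicate recordings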
Numbers without * were called inactive; i = inactive; / = no result given.

SMILES	KCNQ2 pot	KCNQ2 inh	Kir21 confirm	HEK293 ctr	others
COc1ccc(CCNCc2ccccc2F)cc1OC	1.9	i	/	/
c1ccc(CNCCc2c[nH]c3ccccc23)cc1	/	i	/	/
O=C(Cn1ncc2c3ccccc3n(Cc3cccc(Cl)c3)c2c1=O)N1CCC2(CC1)OCCO2	13*	i	i	i	CHO-K1 Tl ctr=109*;KCNQ1 sel pot=-18;KCNQ2 pot conf=58*;Kir21 spec=-28;KCNQ2 W236L MoA=i
Cc1cc(Br)ccc1N1C(=O)CC(=O)NC1=O	0.28	i	/	/
Cc1nc2ccccc2c(=O)n1/N=C/c1cc(Br)cc(Br)c1O	8.1*	i	i	i	CHO-K1 Tl ctr=11*;KCNQ1 sel pot=-15;KCNQ2 pot conf=-26;Kir21 spec=-33
CCC(=NCCO)c1c(O)n(C2CCCCC2)c(=O)[nH]c1=O	1.5	i	/	/
COc1ccc(CN2CCCC(C(=O)c3cccc(Cl)c3)C2)cc1 (stereo not drawn)	/	i	24%*	i
Oc1c(Cl)c(Cl)c(Cl)c(Cl)c1Cl	2.4	i	/	/
Fc1ccc(C(OCCN2CCCC2)c2ccc(F)cc2)cc1	2.5	i	/	/
CCOC(=O)c1c(NC(=O)c2c(N)n(CCCOC)c3nc4ccccc4nc23)sc2c1CCCC2	1.3	i	/	/
O=P(NS(=O)(=O)c1ccccc1)(Oc1ccccc1)Oc1ccccc1	0.11	i	/	/
CCN1CCN(Cc2ccc(C)cc2)CC1	1.3	i	/	/
CCOC(=O)c1ccc(-[n+]2c(-c3ccccc3)cc(-c3ccccc3)cc2-c2ccccc2)cc1	-8.5	-8.5*	39%*	i
CC[C@@H]1C(=O)OC[C@@H]1Cc1cncn1C	0.15	i	/	/
COc1ccccc1N1CCN(Cc2ccccc2Cl)CC1	/	i	/	/
CCn1nc(/C=C/c2ccccc2)nc2c(=O)n(C)c(=O)nc1-2	7.9*	i	i	i	CHO-K1 Tl ctr=5.3*;KCNQ1 sel pot=-4;KCNQ2 pot conf=3.5*;Kir21 spec=-22;KCNQ2 W236L MoA=i
CCOP(=O)(OCC)C(NC(=O)c1cccc(C)c1)C(Cl)(Cl)Cl (stereo not drawn)	0.7	i	/	/
Cc1cc(-c2ccccc2)cc(C)[n+]1Cc1ccccc1	1.8	i	/	/
N#Cc1ccc(Cn2cc(C=O)c3ccccc32)cc1	/	i	/	/
CN(C)CCOC(=O)c1cn(Cc2ccccc2)c2ccccc12	/	i	52%*	i
O=C(Cn1c(NCCCl)nc2ccccc21)c1ccc(Br)cc1	/	i	/	/
Cc1ccc(-c2cc(-c3ccc(C)cc3)[n+](-c3ccc(C(=O)[O-])cc3)c(-c3ccc(C)cc3)c2)cc1	/	i	i	i
CC(NCc1ccc(Cl)cc1)C(O)c1ccccc1 (stereo not drawn)	/	i	22%*	73%*

Compound activity: PubChem, Johns Hopkins Ion Channel Center
